Bioassay records: PubChem, National Center for Advancing Translational Sciences (NCATS)
Most compounds without a hit are left out; they make up all but 7.9% or so of the library.
MCF10A rereplic: induces DNA re-replication in MCF 10a normal breast cells; 2.9% of 350,000 active; MCF 10A DNA re-replication, Hoechst nuclear intensity, 48 h; Potency, µM (highest dose often 46.1 µM), for inactives: top-dose activity, positive = re-replication, actives largely listed as activators; further: % of control where 0% means no effect; nearly all actives have a fitted effect of over 50% in size
HT1080 IDH1KD tx: kills HT-1080 cells with IDH1 knockdown | AID 686971 | HT-1080 IDH1 knockdown viability, ATP luminescence, 48 h | 2% of 360,000 active | Potency, µM (doses to about 46.1 µM), for inactives: at the top dose activity, negative = toxicity, actives largely listed as cytotoxic;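 further: 0% = DMSO wells and -100% = cell-free medium wells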
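Cytotoxicity counter-line: IDH1KD HT-1080, 48 h, CellTiter-Glo. Curves classed by r2, magnitude and activity.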
HT1080-NT tox: kills 2HG-producing HT-1080-NT fibrosarcoma cells; Potency, µM (doses to about 46.1 µM), for the others: at the highest dose activity, negative = less viability, usual class: cytotoxic; HT-1080-NT fibrosarcoma viability, CellTiter-Glo ATP luminescence, 48 h; 1.6% of 360,000 active;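 further: NT is the 2HG producing partner of a matched IDH1 knockdown line; 0% = DMSO-treated cells and -100% = media-only wells without cells; nearly all actives have a fitted effect of over 55% in size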
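A 48-hour cytotoxicity screen used HT-1080-NT cells plated 2 hours before compound delivery. ATP-based CellTiter-Glo luminescence measured viability, normalized to DMSO and no-cell controls.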
KB-V1 cytotox: kills drug-selected multidrug resistant KB-V1 cells | KB-V1 MDR cells viability, CellTiter-Glo, 72 h | Potency, µM (top dose mostly 46.1 µM), hits mostly cytotoxic | 3.4% of 400,000 active | AID 1347076; further: on the % scale 0 is the no-effect control and ±100 the full control effect; nearly all actives have a fitted effect of over 60% in size
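Readout: CellTiter-Glo luminescence, 10 min after addition. Cells: KB-V1 MDR subline, 72 h at 37 degrees C with compound. Analysis: corrected, normalized data fitted to concentration-effect curves.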
SW480 rereplic: inducers of DNA re-replication in SW480 colon cancer cells | 1.8% of 340,000 active | Potency, µM (doses to about 46.1 µM), inactives show at the top dose re-replication activation, usual class: activators | AID 624297 | SW480 DNA re-replication, Hoechst DNA content imaging, 48 h; further: % of control where 0% means no effect; nearly all actives have a fitted effect of over 55% in size
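DNA re-replication was detected as more nuclei of elevated Hoechst intensity after 48 hr exposure to compound (23 nL pinned per well of 250 cells).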
KB-3-1 cytotox: KB-3-1 parental cell cytotoxicity | AID 1347075 | KB-3-1 viability, CellTiter-Glo ATP luminescence, 72 h | Potency, µM (series often up to 46.1 µM), most hits filed as cytotoxic | 1.4% of 400,000 active; further: on the % scale 0 is the no-effect control and ±100 the full control effect; nearly all actives have a fitted effect of over 60% in size
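Cells are dispensed, compounds pinned in, plates held at 37 °C for 72 h, then CellTiter-Glo is added and luminescence read after 10 minutes. Cell line: parental KB-3-1 in phenol-red-free DMEM, 10% FBS.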
An asterisk follows results filed as active; i = inactive; ? = inconclusive; · = not tested or not shown; ! = not confirmed by another sample; [ ] = dose if it differs, or a comment. The call rests on the fitted dose curve; in most records, active means well fitted curve in the direction sought with a large enough effect; inconclusive means small, poorly fitted or top-dose-only effect, or another doubt; inactive means no such curve, though single readings can be large; an effect the other way counts as inactive or inconclusive. Potency means the concentration at half of the fitted maximal effect.

SMILES	MCF10A rereplic	HT1080 IDH1KD tx	HT1080-NT tox	KB-V1 cytotox	SW480 rereplic	KB-3-1 cytotox
Cc1nnc(NC(=O)CCC(=O)N2CCN(S(=O)(=O)c3cc([N+](=O)[O-])ccc3C)CC2)s1	6%	1%	2%	i	-3%	i
Cc1cc(C(=O)NCC(C)(C)N2CCOCC2)c(C)o1	6%	4%	12%	i	-313%	i
Cc1ccc(CNc2nc(C)nc3sc4c(c23)CCC4)cc1	18%	0%	3%	8.2µM*	6%	i
CC(=O)Nc1cc(-c2ccc(F)cc2)cn2c(-c3ccc(F)c(Cl)c3)cnc12	·	?	?	i	·	i
Cc1ccc(CNc2ncnc3cc(Cl)ccc23)o1	-15%	-3%	-5%	21µM*	3%	?
COc1ccc(/C=N/OC(=O)Nc2ccccc2OC)cc1	7.3µM*	5.8µM*	9.2µM*	9.2µM*	?	10µM*
CN1CCN(C(=O)c2ccc(Cl)c(S(=O)(=O)N3CCCCC3)c2)CC1	-2%	-13%	0%	15µM*	4%	i
Cc1ccc(C)c(Sc2ccc(NC(=O)CCN3C(=O)NC4(CCCC4)C3=O)cc2)c1	23µM*	?	?	i	6%	i
O=C(NCC1CCCO1)c1ccccc1OCc1ccc(F)cc1 (configuration not stated)	10%	2%	4%	?	-7%	i
S=C(NCCCc1cnc[nH]1)NCCCN(CCc1ccc(Cl)cc1)c1ccc(Br)cn1	·	·	·	i	·	i
CCn1c(=O)c([N+](=O)[O-])c(Cl)c2ccccc21	26%	3.7µM*	?	i	8.2µM*	?
N#Cc1c(N)nc(N)nc1Nc1ccc(Br)cc1	4%	1%	-3%	13µM*	3%	?
CC(=O)c1cccc(-c2ccnc3c2CC(C(=O)Nc2ccc(Cl)c(C(F)(F)F)c2)O3)c1 (configuration not stated)	·	?	-20%	i	·	i
COc1ccc(N2C(=O)CSC23C(=O)N(Cc2cccc(C(F)(F)F)c2)c2ccccc23)cc1 (configuration not stated)	·	·	·	?	·	i
COc1ccc2c(c1)CCc1c(C(=O)N3CCCc4ccccc43)noc1-2	?	?	?	7.3µM*	12%	21µM*
Cc1ccc(N(C)S(=O)(=O)c2cccc(C(=O)Nc3ccc(N4CCOCC4)cc3)c2)cc1	18%	-16%	-1%	?	7%	?
COc1ccc(NC(=O)c2[nH]c(C)c(C(C)=O)c2C)cc1Cl	?	-15%	-16%	i	?	i
CC1CCCCC1NC(=O)c1cc2c(=O)n3ccccc3nc2n1C (configuration not stated)	-3%	-3%	1%	i	?	i
CC(C)(C)n1nnnc1C(c1cccs1)N(Cc1ccc(Cl)cc1)CC1CCCO1 (configuration not stated)	?	?	-26%	i	11%	23µM*
COc1ccc(-n2nnnc2SCC(=O)Nc2ccc3c(c2)OCCO3)c(OC)c1	1%	-14%	-9%	i	5%	i
COC(=O)C1=CN(Cc2ccc(C)cc2)C=C(C(=O)OC)C1c1ccc(F)c(F)c1	23µM*	-25%	-15%	?	4.6µM*	i
CN(C(=O)CSc1nc2c(c(=O)[nH]1)CCCC2)c1ccccc1	·	·	·	i	·	i
CCOc1cc(N2CCOCC2)c(OCC)cc1NC(=O)c1cccc(S(=O)(=O)N2CC(C)OC(C)C2)c1 (configuration not stated)	·	2%	-1%	i	·	i
O=C(Nc1ccc(Cl)c(S(=O)(=O)N2CCOCC2)c1)C1CCCC1	-2%	0%	2%	i	-3%	i
O=C(NC1=NCCS1)c1cccc(N2C(=O)c3ccccc3C2=O)c1	6.5µM*	9%	12%	?	-40%	i
